# Many of the other results were omitted from the sample, so hits are more common in it than they were.
# FECH inh – inhibitors of human ferrochelatase; AID 1671448; purified FECH, Ni-mesoporphyrin absorbance 550 nm; calls only at 10 µM (by protocol); 20,000 tested, 3.3% active; P22830;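 active = enzyme reaction rate more than 3 SD below the solvent-only control wells on the same plate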;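 also: lower slope than DMSO wells means FECH inhibition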
# Target sequence (P22830 whole entry, looked up): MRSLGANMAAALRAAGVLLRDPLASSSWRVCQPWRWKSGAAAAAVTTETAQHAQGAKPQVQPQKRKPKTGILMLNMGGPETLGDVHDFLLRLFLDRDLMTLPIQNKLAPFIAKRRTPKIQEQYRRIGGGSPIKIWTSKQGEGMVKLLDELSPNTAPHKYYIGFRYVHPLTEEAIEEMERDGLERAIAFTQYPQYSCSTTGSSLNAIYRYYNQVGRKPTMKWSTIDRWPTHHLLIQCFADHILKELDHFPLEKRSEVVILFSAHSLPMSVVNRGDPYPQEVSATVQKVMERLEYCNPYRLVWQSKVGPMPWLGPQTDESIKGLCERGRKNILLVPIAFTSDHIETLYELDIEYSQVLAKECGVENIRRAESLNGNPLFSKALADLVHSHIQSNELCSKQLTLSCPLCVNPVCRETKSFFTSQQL
# An asterisk follows results filed as active; i = inactive; + = active, no number.
SMILES,FECH inh
COc1ccccc1NC(=O)Nc1nc(CC(=O)Nc2cccc(C)c2C)cs1,i
O=C(CN1c2ccc(Br)cc2-c2ccccc2S1(=O)=O)NC1CC1,+
Cc1cc(C)cc(S(=O)(=O)NCc2nc3cccnc3n2C2CCCC2)c1,i
CC(C)N(CCSc1ccccc1)C(=O)c1ccc2[nH]c(=O)c(=O)[nH]c2c1,i
O=C(NC1CC(=O)N(C2Cc3ccccc3C2)C1)c1n[nH]c2c1CCCC2 (stereo unspecified),i
CCc1ccc(-c2noc3c(=O)n(CCC(=O)Nc4ccc(S(N)(=O)=O)cc4)cnc23)cc1,i
O=C1CC(Nc2ncnc3c2CCC3)CN1CCCc1ccccc1 (stereo unspecified),i
CCc1c(C)nc2ncnn2c1Sc1ccc(NC(=O)NCCc2ccccc2)cc1,+
CCc1ccc2c(c1)-c1ccccc1S(=O)(=O)N2CC(=O)NCc1ccccn1,+
CCc1c(C)nc2ncnn2c1Sc1ccccc1NC(=O)c1cccc(C)c1,i
COc1ccc(NC(=O)CN2c3ccc(Br)cc3-c3ccccc3S2(=O)=O)cc1,i
Cc1nc(-c2cccc(NC(=O)Nc3ccc(S(N)(=O)=O)cc3)c2)no1,i
CC(C)c1ccc2c(c1)-c1ccccc1S(=O)(=O)N2CC(=O)NCc1ccncc1,+
CCc1cc(N(C)CCCO)nc(N2CCCC2)n1,i
CCCN(Cc1cccnc1)Cc1cnc2c(-c3ccccc3)cnn2c1,i
COC1CCC(C(=O)N(Cc2ccccn2)Cc2sccc2C)CC1 (stereo unspecified),i
COc1ccc(CN2CCCN(Cc3ccccc3Cl)S2(=O)=O)cc1,i
CCc1ccc(NC(=O)CN2CCN(Cc3ccc(F)cc3Cl)S2(=O)=O)cc1,i
O=C(CNCC(O)c1ccccc1Cl)NCc1ccccc1F (stereo unspecified),i
COc1cc(Nc2cc(-c3ccc(C)cc3)nc(C)n2)c(OC)cc1Cl,i
Cc1cc(C)cc(Oc2cc(SCC(=O)Nc3ccccc3C)ncn2)c1,+
COC(=O)c1cc2ccsc2n1CC(=O)Nc1cc(Cl)ccc1C,i
Cc1ccn2c(=O)cc(COc3cccc(NC(=O)c4ccccc4C)c3)nc2c1,i
COC(=O)c1cc2n(n1)CCCN(Cc1coc3ccccc3c1=O)C2,i
COc1cc(Cl)cc(C(=O)N2CCCC(N(C)C)CC2)c1 (stereo unspecified),i
SMILES,FECH inh
Cn1c(=O)c(C(=O)Nc2ccc(Oc3ccc(Cl)cc3)cc2)nc2ccccc21,+
CCN(CC)S(=O)(=O)c1cc(N2C(=O)CCS2(=O)=O)ccc1C,i
CCN(CCO)c1nc(Nc2cc(OC)ccc2OC)c2cnn(-c3ccccc3)c2n1,i
Cc1ccc2[nH]c3c(=O)n(CCC(=O)NCCc4ccc(S(N)(=O)=O)cc4)cnc3c2c1,i
Cc1cccc(C(C)C)c1NC(=O)CN1c2ccc(Br)cc2-c2ccccc2S1(=O)=O,i
Cc1cccc(N(Cc2nc3nc(C)cc(C)n3n2)S(=O)(=O)c2ccccc2)c1,i
O=c1cc(CN2CCN(c3ccccc3)CC2)nc2nc(NCc3ccc(Cl)cc3)[nH]n12,i
FC(F)Sc1ccc(Nc2nc(N3CCOCC3)nc3c2cnn3-c2ccccc2)cc1,+
CCSC[C@H](N)C(=O)N[C@H]1C[C@H]2C(=O)N(C)CC(=O)N2C1,i
CCc1cccc(NC(=O)CN2CCCN(Cc3ccc(OC)cc3)S2(=O)=O)c1,i
CCn1ccnc1-c1c(-c2ccccc2)ncn1CCN1CCCCC1CO (stereo unspecified),i
Cc1cccc(N2C(=O)CN(CCc3ccc(S(N)(=O)=O)cc3)[C@H]3CS(=O)(=O)C[C@H]32)c1,i
Cc1ccc(NCc2cc(=O)n3[nH]c(NCc4ccccc4Cl)nc3n2)cc1,+
Cc1cccnc1CN1CCN(Cc2cc3ccccc3o2)CC1,i
Cc1ccc(C)c(NC(=O)Cc2csc(NC(=O)Nc3cccc(Cl)c3)n2)c1,i
CCNc1nc(Nc2cc(C)cc(C)c2)c2cnn(-c3ccccc3)c2n1,i
CCc1cccc(C)c1NS(=O)(=O)c1cc(N2C(=O)CCS2(=O)=O)ccc1C,+
CCOc1ccc(S(=O)(=O)Nc2cnc(N3CC=C(c4ccccc4C)CC3)c(C(=O)O)c2)cc1,i
Cc1ccc(S(=O)(=O)N2CCN(c3nc(C)cc(N4CCN(C)CC4)n3)CC2)c(C)c1,i
O=C(O)c1cc(O)cc(-c2ccccc2CN2CCOCC2)c1,+
CCc1nc(-c2cc(S(N)(=O)=O)ccc2OC)no1,+
CC(=O)NCCNc1nc(CCN)nc2ccccc12,i
COc1ccc(NC(=O)C2CCN(c3ccc(-c4cccc(C)c4)nn3)CC2)c(OC)c1,i
Cc1ccc(S(=O)(=O)Nc2nc3n(n2)C(c2c(F)cccc2Cl)C=C(c2ccccc2)N3)cc1 (stereo unspecified),+
COc1ccnc(CN2CCC(N3CCCC(C(=O)N4CCCC4)C3)CC2)c1 (stereo unspecified),i
SMILES,FECH inh
CC(C)Cc1ccc(S(=O)(=O)NCc2nc3cccnc3n2Cc2ccccc2)cc1,i
CC(C)NC(=O)c1nc[nH]c1C(=O)NCc1cccc(C(F)(F)F)c1,i
C=Cc1ccc(Cn2c(=O)c3cnc(-c4ccc(Cl)cc4)nc3n(CC)c2=O)cc1,i
COc1ccc(CC(=O)NCCn2c(CCc3ccccc3)nc3cccnc32)cc1Cl,i
CC(C)C(=O)Nc1nc2n(n1)C(c1c(F)cccc1Cl)C=C(c1ccccc1)N2 (stereo unspecified),+
Cc1cccc(NCc2cc(=O)n3[nH]c(NCc4ccccc4)nc3n2)c1C,i
CCc1ccc(C2=C(C)C(=O)N(CC(=O)NCc3cccs3)S2(=O)=O)cc1,i
Cc1ccc(C(=O)N2CCC3(CC2)C(=O)NCCN3C)c2ccccc12,i
O=C(NCCCN1CCCCCC1)C1CCN(c2ccc(-c3cccs3)nn2)CC1,i
CC(=O)Nc1nc2n(n1)C(c1ccc(Cl)cc1)C=C(c1ccc(Cl)cc1)N2 (stereo unspecified),i
Cn1cnc(-c2ccccc2)c1-c1cccc2cnccc12,i
O=C1CC(=O)Nc2cc(S(=O)(=O)N3CCOCC3)ccc2N1,i
COCCCNc1nc(Nc2ccc(C)c(C)c2)c2cnn(-c3ccccc3)c2n1,i
COc1ccc(N2CCN(C(=O)c3nc4ccccc4n(C)c3=O)CC2)cc1,i
COc1ccc(NC(=O)N2CCN(CCn3c(C(F)(F)F)nc4cccnc43)CC2)cc1OC,i
COCC(=O)N1CCCN(C/C(C)=C/c2ccco2)CC1,i
Cc1ccccc1Nc1nc(N2CCCCC2)nc2c1cnn2-c1ccccc1,i
Cc1cccc(N(Cc2nc3nc(C)cc(C)n3n2)C(=O)COc2ccccc2)c1,+
CC(C)(C)NS(=O)(=O)c1cc(C(=O)N2CCCCC2)cs1,+
Cc1ccc(CN2c3ccccc3-c3nc(SCC(=O)Nc4cc(Cl)ccc4C)ncc3S2(=O)=O)cc1,i
CC(=O)NCCC(=O)Nc1ccnn1Cc1cccc(Cl)c1,i
Cc1ccc(C2=CC(c3ccc(C)cc3)n3nc(NS(=O)(=O)c4ccc(C)cc4)nc3N2)cc1 (stereo unspecified),+
CCc1cc(Sc2ccc(NC(=O)c3cccc(Cl)c3)cc2)n2ncnc2n1,i
COCCNC(=O)c1[nH]cnc1C(=O)NC1CCCCC1,i
CNc1nc(N2CCC(Cc3nnc(SC)n3C)CC2)nc2c1CCC2,+
O=C(c1c[nH]c(=O)cn1)N1CCCCC1CCn1ccnc1 (stereo unspecified),i
Cc1ccc(-c2cc(C(=O)Nc3ccc(S(N)(=O)=O)cc3)no2)cc1C,+
Cc1ccc(-n2c(CN3CCN(S(=O)(=O)c4ccc(C)c(C)c4)CC3)nc3cccnc32)cc1,i
Cc1nc2nc(C)c(NC(=O)Nc3cc(Cl)ccc3C)c(=O)n2[nH]1,i
CN1CC(=O)N(CC(=O)Nc2ccc(F)cc2Cl)c2ccccc2C1=O,i
